Reference: the supplement of paper PMC10849652
Of roughly 8,800 targets only a part is listed; those with a hit were picked by preference. About 0.5% of all pairs of compound and target were hits. Values without a mark were called inactive.

Legend:
Test in all cases: log2 fold change, soluble protein after heating vs DMSO (PISA); higher = thermal stabilisation; K562 lysate, 10 uM; active = over 0.2 and 3.5 SD of the protein, either way, in both replicates (recomputed)
[1] = compound: CCCS(=O)(=O)Nc1ccc(F)c(C(=O)c2c[nH]c3ncc(-c4ccc(Cl)cc4)cc23)c1F [vemurafenib]
How it was run: (§1)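 A 30 min treatment with 10 μM compound was applied to crude K562 extract at 1 mg/mL protein in PBS pH 7.4 with 1 mM MgCl2. Heating for 3 min spanned 48°C-58°C, after which aliquots were pooled, adjusted to 0.5% NP-40 at 4°C and spun at 21,000xg for 90 min. TMTpro 16plex LC-MS/MS of the supernatant, with channel sums equalised, gave values recorded as log-two fold change in thermal stability against solvent controls, from duplicates.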

[2] = compound: CCCS(=O)(=O)Nc1ccc(F)c(C(=O)c2c[nH]c3ncc(Cl)cc23)c1F
How it was run: as §1

[3] = compound: CC[C@@H]1C(=O)N(C)c2cnc(Nc3ccc(C(=O)NC4CCN(C)CC4)cc3OC)nc2N1C1CCCC1
How it was run: as §1

[4] = compound: CC[C@@H]1C(=O)N(C)c2cnc(Nc3ccc(C(=O)N[C@H]4CC[C@H](N5CCN(CC6CC6)CC5)CC4)cc3OC)nc2N1C(C)C [volasertib]
How it was run: as §1

[5] = compound: CCn1c(C(=O)N(C2CC2)C2CC2)cc2c3c(ncn3C)c(Nc3cc(C)n(C)n3)nc21
How it was run: as §1

[6] = compound: CN1CCN(CCOc2cc(OC3CCOCC3)c3c(Nc4c(Cl)ccc5c4OCO5)ncnc3c2)CC1 [saracatinib]
How it was run: as §1

[7] = compound: CCN(CCCOc1ccc2c(Nc3cc(CC(=O)Nc4cccc(F)c4)[nH]n3)ncnc2c1)CCOP(=O)(O)O [barasertib]
How it was run: as §1

[8] = compound: CCn1cc(-c2ccnc3[nH]c(-c4cccc(CN(C)C)c4)cc23)c(-c2ccc(NC(=O)N(C)C)cc2)n1
How it was run: as §1

[9] = compound: CN1CCC(CNc2ccc3ncc(-c4cccc(OC(F)(F)F)c4)n3n2)CC1
How it was run: as §1

[10] = compound: CN1CCN(c2nc(C3=C(c4c[nH]c5ccccc45)C(=O)NC3=O)c3ccccc3n2)CC1 [sotrastaurin]
How it was run: as §1

UniProt Q92974, sequence (Q92974 whole entry, looked up): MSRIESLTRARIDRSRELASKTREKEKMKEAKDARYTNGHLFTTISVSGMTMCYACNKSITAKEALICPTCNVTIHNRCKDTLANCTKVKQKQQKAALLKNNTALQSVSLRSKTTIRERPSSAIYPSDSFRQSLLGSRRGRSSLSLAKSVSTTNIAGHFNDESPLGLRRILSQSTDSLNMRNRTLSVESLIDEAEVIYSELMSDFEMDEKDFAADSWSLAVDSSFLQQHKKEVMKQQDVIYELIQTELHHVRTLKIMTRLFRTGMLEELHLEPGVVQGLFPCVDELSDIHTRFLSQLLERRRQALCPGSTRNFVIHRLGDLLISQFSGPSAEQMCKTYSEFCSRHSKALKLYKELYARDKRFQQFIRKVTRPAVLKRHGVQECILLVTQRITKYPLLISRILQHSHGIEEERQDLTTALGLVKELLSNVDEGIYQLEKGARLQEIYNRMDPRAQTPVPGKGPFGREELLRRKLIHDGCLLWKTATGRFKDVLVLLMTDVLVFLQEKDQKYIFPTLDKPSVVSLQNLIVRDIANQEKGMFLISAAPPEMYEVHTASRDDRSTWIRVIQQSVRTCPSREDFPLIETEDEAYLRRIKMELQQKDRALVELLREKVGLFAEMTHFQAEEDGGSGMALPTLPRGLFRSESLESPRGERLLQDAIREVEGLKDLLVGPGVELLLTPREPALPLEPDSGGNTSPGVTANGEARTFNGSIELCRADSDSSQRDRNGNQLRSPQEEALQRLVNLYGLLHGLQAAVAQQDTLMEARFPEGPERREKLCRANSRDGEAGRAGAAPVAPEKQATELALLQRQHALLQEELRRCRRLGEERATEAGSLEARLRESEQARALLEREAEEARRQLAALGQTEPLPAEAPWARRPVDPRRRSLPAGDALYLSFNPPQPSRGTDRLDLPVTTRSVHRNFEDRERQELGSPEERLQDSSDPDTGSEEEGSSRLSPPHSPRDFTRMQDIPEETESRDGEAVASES
UniProt Q9NXR5, sequence (Q9NXR5 whole entry, looked up): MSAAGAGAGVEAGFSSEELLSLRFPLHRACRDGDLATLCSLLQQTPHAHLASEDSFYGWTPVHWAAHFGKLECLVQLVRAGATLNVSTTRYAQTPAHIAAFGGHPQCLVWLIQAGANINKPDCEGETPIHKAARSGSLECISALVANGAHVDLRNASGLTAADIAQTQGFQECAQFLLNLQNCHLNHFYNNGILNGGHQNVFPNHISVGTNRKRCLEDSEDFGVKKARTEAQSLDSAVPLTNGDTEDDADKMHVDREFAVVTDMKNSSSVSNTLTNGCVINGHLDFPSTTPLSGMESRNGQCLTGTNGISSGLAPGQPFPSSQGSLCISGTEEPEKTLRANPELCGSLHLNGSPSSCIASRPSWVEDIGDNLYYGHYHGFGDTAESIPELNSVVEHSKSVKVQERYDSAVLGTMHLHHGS
UniProt Q8N302, sequence (Q8N302 whole entry, looked up): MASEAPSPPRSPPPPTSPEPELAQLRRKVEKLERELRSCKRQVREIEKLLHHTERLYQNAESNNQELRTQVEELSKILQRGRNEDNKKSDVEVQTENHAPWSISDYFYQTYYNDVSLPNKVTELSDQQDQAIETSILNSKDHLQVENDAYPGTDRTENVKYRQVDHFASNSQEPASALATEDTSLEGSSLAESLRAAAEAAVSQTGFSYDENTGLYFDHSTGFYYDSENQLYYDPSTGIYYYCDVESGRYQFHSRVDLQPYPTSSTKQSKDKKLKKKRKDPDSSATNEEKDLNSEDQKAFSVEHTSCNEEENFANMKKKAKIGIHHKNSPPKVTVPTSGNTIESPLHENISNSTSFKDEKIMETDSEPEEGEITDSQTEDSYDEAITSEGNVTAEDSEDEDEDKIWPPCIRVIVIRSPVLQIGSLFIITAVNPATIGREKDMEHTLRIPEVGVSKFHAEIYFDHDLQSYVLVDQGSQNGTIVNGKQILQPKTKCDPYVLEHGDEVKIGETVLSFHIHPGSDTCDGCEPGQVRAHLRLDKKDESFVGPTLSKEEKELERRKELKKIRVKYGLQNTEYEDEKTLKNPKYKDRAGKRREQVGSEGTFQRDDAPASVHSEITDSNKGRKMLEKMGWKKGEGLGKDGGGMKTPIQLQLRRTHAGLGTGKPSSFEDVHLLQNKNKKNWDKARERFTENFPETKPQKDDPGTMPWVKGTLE
UniProt P30838, sequence (P30838 whole entry, looked up): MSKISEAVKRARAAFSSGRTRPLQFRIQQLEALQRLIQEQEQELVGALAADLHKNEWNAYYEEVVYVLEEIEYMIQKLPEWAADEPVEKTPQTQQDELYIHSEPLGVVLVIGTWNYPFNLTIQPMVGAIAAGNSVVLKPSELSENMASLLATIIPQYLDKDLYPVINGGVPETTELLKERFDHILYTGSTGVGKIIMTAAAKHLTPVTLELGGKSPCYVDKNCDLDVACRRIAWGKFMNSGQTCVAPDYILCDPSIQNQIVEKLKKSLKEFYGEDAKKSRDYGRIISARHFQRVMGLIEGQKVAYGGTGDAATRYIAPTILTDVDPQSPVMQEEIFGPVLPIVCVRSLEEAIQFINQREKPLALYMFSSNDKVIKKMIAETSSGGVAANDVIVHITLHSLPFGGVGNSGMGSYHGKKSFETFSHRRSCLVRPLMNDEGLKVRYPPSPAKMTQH
UniProt Q7L211, sequence (Q7L211 whole entry, looked up): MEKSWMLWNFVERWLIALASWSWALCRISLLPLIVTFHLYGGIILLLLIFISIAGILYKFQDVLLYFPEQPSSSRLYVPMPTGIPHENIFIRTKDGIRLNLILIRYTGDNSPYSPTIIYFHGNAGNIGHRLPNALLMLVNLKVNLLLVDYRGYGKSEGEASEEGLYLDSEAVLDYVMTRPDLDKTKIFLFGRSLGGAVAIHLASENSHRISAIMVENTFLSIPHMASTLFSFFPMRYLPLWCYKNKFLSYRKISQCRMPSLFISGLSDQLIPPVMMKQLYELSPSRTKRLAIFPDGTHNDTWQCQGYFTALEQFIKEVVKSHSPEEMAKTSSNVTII
UniProt Q13155, sequence (Q13155 whole entry, looked up): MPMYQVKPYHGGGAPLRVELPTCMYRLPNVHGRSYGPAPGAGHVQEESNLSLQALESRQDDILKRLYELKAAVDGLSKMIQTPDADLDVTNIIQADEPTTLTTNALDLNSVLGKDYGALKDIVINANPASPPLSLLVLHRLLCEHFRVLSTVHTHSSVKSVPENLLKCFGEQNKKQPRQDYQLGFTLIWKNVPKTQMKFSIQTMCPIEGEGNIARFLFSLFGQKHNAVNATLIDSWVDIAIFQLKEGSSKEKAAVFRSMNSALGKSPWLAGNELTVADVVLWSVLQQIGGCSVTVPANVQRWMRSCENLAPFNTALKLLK
UniProt Q9BXX3, sequence (Q9BXX3 whole entry, looked up): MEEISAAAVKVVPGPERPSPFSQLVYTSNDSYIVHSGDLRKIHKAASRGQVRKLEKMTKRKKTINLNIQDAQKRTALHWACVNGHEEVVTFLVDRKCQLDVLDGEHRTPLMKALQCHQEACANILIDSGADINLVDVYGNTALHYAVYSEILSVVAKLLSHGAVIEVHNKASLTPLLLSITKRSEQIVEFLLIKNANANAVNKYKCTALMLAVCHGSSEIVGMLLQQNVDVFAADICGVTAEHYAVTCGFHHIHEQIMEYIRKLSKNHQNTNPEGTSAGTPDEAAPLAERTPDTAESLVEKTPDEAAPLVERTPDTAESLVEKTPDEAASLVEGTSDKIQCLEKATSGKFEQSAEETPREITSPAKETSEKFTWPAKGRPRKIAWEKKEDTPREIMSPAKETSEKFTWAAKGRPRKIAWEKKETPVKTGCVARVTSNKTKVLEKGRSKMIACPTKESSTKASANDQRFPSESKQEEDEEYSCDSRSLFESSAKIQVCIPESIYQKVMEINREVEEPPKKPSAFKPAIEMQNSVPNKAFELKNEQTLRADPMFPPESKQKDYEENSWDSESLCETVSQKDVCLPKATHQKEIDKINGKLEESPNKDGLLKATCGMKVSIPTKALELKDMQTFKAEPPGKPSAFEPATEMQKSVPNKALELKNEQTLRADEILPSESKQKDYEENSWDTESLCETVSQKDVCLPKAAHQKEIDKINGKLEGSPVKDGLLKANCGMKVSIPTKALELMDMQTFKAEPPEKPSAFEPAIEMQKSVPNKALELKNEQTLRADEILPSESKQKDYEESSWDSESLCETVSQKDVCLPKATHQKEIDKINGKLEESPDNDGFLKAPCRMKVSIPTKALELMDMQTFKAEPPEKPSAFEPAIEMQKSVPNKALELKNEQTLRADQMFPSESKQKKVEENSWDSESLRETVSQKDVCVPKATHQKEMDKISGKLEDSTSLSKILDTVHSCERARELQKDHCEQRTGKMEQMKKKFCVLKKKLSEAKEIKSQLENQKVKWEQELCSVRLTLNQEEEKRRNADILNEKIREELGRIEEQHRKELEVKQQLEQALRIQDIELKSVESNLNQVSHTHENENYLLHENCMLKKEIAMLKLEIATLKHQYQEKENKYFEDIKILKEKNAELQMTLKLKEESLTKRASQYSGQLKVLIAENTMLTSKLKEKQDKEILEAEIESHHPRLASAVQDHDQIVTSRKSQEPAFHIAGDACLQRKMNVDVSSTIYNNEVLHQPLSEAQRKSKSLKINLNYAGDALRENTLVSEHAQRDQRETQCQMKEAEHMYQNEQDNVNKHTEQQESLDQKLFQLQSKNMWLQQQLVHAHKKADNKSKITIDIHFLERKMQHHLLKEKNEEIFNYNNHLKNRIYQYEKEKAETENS
UniProt Q9Y303, sequence (Q9Y303 whole entry, looked up): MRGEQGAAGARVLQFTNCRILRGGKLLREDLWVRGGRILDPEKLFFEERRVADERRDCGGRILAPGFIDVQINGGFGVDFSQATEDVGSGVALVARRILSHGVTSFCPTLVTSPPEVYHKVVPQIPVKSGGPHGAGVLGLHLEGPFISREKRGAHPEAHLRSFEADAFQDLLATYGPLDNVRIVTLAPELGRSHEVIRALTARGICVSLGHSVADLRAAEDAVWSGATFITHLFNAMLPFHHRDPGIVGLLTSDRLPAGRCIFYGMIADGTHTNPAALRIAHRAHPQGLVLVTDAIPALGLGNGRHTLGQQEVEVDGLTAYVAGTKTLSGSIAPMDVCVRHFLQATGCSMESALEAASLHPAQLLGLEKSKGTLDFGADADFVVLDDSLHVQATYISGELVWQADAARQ

| Target | log2 fold change [1] | log2 fold change [2] | log2 fold change [3] | log2 fold change [4] | log2 fold change [5] | log2 fold change [6] | log2 fold change [7] | log2 fold change [8] | log2 fold change [9] | log2 fold change [10] |
| --- | --- | --- | --- | --- | --- | --- | --- | --- | --- | --- |
| ARHGEF2 (UniProt V9GYF0) | -0.013 | 0.05 | 0.022 | -0.022 | 0.11 | -0.114 | – | – | – | – |
| ANKRD10 (UniProt Q9NXR5) | 0.056 | -0.035 | – | 0.1 | 0.115 | 0.017 | 0.137 | -0.19 | -0.022 | 0.01 |
| ALDH18A1 isoform 2 (UniProt P54886) | 0.308 | – | – | – | 0.043 | 0.13 | – | – | – | 0.121 |
| ANKRD30A (UniProt Q9BXX3) | – | 0.111 | -0.102 | -0.08 | 0.152 | 0.072 | 0.087 | 0.262 | 0.891 | 0.032 |
| ADAM17 (UniProt P78536) | 0.071 | – | -0.151 | – | -0.027 | -0.011 | -0.184 | 0.065 | 0.001 | 0.002 |
| AMDHD2 (UniProt Q9Y303) | -0.128 | – | – | – | – | – | – | -0.116 | 0.052 | 0.047 |
| ADK, A0A5F9ZH76 | – | -0.174 | – | 0.167 | – | – | -0.019 | – | – | – |
| ABI1 isoform 6 (UniProt Q8IZP0) | – | -0.219 | 0.248 | 0.026 | – | – | – | – | – | – |
| AIMP2 isoform 2 (UniProt Q13155) | – | -0.134 | – | 0.047 | -0.027 | – | 0.038 | – | – | 0.014 |
| ANKRD40 (UniProt Q6AI12) | 0.501 | – | -0.118 | – | -0.066 | -0.101 | -0.091 | 0.094 | -0.075 | 0.012 |
| AGPAT2 (UniProt O15120) | 0.33 (active) | – | 0.108 | – | 0.002 | – | – | -0.034 | 0.023 | 0 |
| ACLY isoform 2 (UniProt P53396) | 0.035 | 0 | 0.045 | -0.033 | -0.187 | – | -0.088 | -0.485 (active) | 0.43 | 0.02 |
| ALKBH1 (UniProt Q13686) | 0.069 | – | -0.05 | – | -0.043 | -0.037 | – | 0.015 | -0.072 | – |
| ARL13B (UniProt Q3SXY8) | -0.075 | -0.039 | – | 0.065 | -0.043 | 0.007 | -0.041 | 0.325 | -0.246 | 0.117 |
| AIF1L (UniProt Q9BQI0) | – | 0.049 | -0.101 | -0.086 | 0.091 | 0.13 | 0.009 | 0.153 | -0.117 | 0.115 |
| ARHGEF2 (UniProt Q92974) | -0.006 | 0.013 | 0 | -0.026 | -0.021 | 0.009 | -0.002 | -0.02 | -0.003 | 0.027 |
| ALDH3A1 (UniProt P30838) | – | 0.014 | – | 0.035 | -0.399 | 1.2 (active) | – | -0.618 | 0.216 | -0.007 |
| ABHD13 (UniProt Q7L211) | 0.069 | -0.016 | -0.107 | 0.06 | – | 0.179 | 0.102 | -0.543 (active) | 0.077 | -0.031 |
| ALG13 isoform 2 (UniProt Q9NP73) | – | – | – | – | – | – | – | 0.016 | -0.098 | – |
| AGGF1 (UniProt Q8N302) | 0.112 | -0.043 | 0.084 | -0.06 | 0.001 | – | 0.115 | -0.43 (active) | 0.175 | 0.025 |
| ACYP2 (UniProt P14621) | -0.245 | -0.023 | – | 0.011 | -0.007 | – | 0.04 | 0.189 | -0.036 | -0.019 |
| AKR1C2 (UniProt P52895) | 0.001 | 0.018 | 0.008 | -0.018 | -0.043 | 0.062 | -0.008 | -0.369 (active) | 0.148 | 0.006 |
| ANXA2 (UniProt H0YL33) | – | 0.012 | – | 0.136 | 0.012 | 0.088 | 0.37 | 0.643 (active) | -0.416 | 0.214 |
